Data on eight compounds can be found in PubChem BioAssay (NCI).

About 83,000 compounds went through this panel and 20% of them were active in at least one assay; those are over-represented in the sample as a whole.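 Results are percent growth after 48 hours of single-concentration exposure. 100 means growth as in untreated cells, lower positive values show inhibition; negative values down to -100 show cell death.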 Unmarked numbers belong to inactive results. Activity calls are given as the source filed them. The calls were made as follows: active = growth percent below 10; inactive = the rest.

Test systems include NCI-H23 lung; NCI-H226 lung; NCI-H322M lung; HOP-62 NSCLC; NCI-H460 lung; HOP-92 NSCLC; NCI-H522 lung; A549/ATCC NSCLC; 786-0 renal; COLO 205 colon; DU-145 prostate; K-562 leukemia; MALME-3M melanoma; MDA-MB-231 breast; RXF 393 renal; SF-268 CNS; SF-295 CNS; SF-539 CNS; UACC-257 melanoma; M14 melanoma.
Common to all, as to assay: NCI-60 one-dose screen, 48 h (100 = growth as untreated, 0 = no growth, -100 = all killed)
Settings in all cases: 10 µM unless noted

In the case of `O=C(O)CCNC1CCCCC1`, the growth with NCI-H23 lung was 90.4%; in the assay on NCI-H226 lung, 93.9%; in the assay on NCI-H322M lung it was 115%; with HOP-62 NSCLC, 91.6%; in the assay with NCI-H460 lung, 99.3%; with HOP-92 NSCLC, 100%. For the same compound, the growth with NCI-H522 lung was 79.7%; in the assay on A549/ATCC NSCLC, 102%; in the assay with 786-0 renal, 101%; with COLO 205 colon, 95.8%; in the assay with DU-145 prostate, 112%; with K-562 leukemia it was 100%. Besides, the growth with MALME-3M melanoma is 144%; in the assay on MDA-MB-231 breast it was 100%; with RXF 393 renal, 137%; with SF-268 CNS, 97.8%; in the assay with SF-295 CNS, 131%; in the assay with SF-539 CNS it was 95.7%. The values for the growth with UACC-257 melanoma and in the assay on M14 melanoma were 20.9% and 93.3%, respectively.
For `O=C(O)c1ccc(-n2cc(/C=N/Nc3ccc(Cl)cc3Cl)c(-c3ccccc3)n2)cc1`, the growth is 84.5% in the assay with NCI-H23 lung; 88.6% in the assay with NCI-H226 lung; 103% in the assay on NCI-H322M lung; 92.2% with HOP-62 NSCLC; 102% in the assay with NCI-H460 lung; 106% in the assay with HOP-92 NSCLC. Moreover, the growth with NCI-H522 lung was 78%; with A549/ATCC NSCLC it was 97.1%; in the assay with 786-0 renal it was 97.5%; in the assay with COLO 205 colon, 96.7%; in the assay with DU-145 prostate it was 93.6%; in the assay with K-562 leukemia, 87.8%. Also, the growth in the assay with MALME-3M melanoma was 92.3%; in the assay on MDA-MB-231 breast, 81.7%; in the assay with RXF 393 renal, 97.9%; in the assay with SF-268 CNS it was 81.8%; in the assay on SF-295 CNS, 74.7%; in the assay with SF-539 CNS, 82%. The results for the growth with UACC-257 melanoma and in the assay on M14 melanoma were 116% and 88.1%, respectively.
Consider `c1ccc(-c2n(Cc3ccc4ccccc4n3)cc[n+]2Cc2ccc3ccccc3n2)cc1`, for which the growth with NCI-H23 lung is 22.9%; in the assay with NCI-H226 lung it was 36.2%; with NCI-H322M lung, 85.9%; with HOP-62 NSCLC, 74.3%; with NCI-H460 lung, 41.6%; in the assay on HOP-92 NSCLC, -6.03% (active). Further, the growth is 16.2% in the assay with NCI-H522 lung; 73.3% in the assay with A549/ATCC NSCLC; 77.7% in the assay on 786-0 renal; -49.3% (active) in the assay on COLO 205 colon; 65.8% in the assay with DU-145 prostate; 16.9% in the assay with K-562 leukemia. For the same compound, the growth was 19.8% with MALME-3M melanoma; 30.5% with MDA-MB-231 breast; 52.2% in the assay with RXF 393 renal; 41.8% in the assay with SF-268 CNS; 67.8% in the assay with SF-295 CNS; 37.2% with SF-539 CNS. Moreover, the growth in the assay on UACC-257 melanoma was -14.6% (active); in the assay with M14 melanoma, 34.6%.
Take `Sc1cccc2cccnc12`: the growth was 55.4% in the assay on NCI-H23 lung; 55.7% with NCI-H226 lung; 36.3% in the assay on NCI-H322M lung; 36.7% with HOP-62 NSCLC; 6.81% (active) in the assay with NCI-H460 lung; 95.6% in the assay on HOP-92 NSCLC. Besides, the growth in the assay with NCI-H522 lung is -12.6% (active); in the assay on A549/ATCC NSCLC, 19.1%; in the assay on 786-0 renal it was 31.5%; in the assay on COLO 205 colon, 24.4%; in the assay with DU-145 prostate, 27.1%; in the assay with K-562 leukemia, 9% (active). In addition, the growth is 10.9% with MALME-3M melanoma; 33.8% in the assay on MDA-MB-231 breast; 13.4% with RXF 393 renal; 34.1% in the assay with SF-268 CNS; 47.1% with SF-295 CNS; 53.8% in the assay on SF-539 CNS. The growth was 24.3% in the assay on UACC-257 melanoma and -3.55% (active) in the assay with M14 melanoma.
Regarding `C#C[C@@]1(O)[C@@H](CO)O[C@@H](n2cc(I)c3c(N)ncnc32)[C@@H]1O`, the growth was -14.5% (active) with NCI-H23 lung; 52.2% in the assay on NCI-H226 lung; 20% in the assay on NCI-H322M lung; -3.39% (active) in the assay with HOP-62 NSCLC; -25.4% (active) with NCI-H460 lung; -23.8% (active) with HOP-92 NSCLC. The growth in the assay on NCI-H522 lung is -49.6% (active); in the assay on A549/ATCC NSCLC, -56.5% (active); in the assay on 786-0 renal, -24.3% (active); in the assay on COLO 205 colon, -50.2% (active); in the assay with DU-145 prostate, 7.45% (active); in the assay on K-562 leukemia it was 6.9% (active). In addition, the growth is -5.65% (active) with MALME-3M melanoma; 2.55% (active) in the assay with MDA-MB-231 breast; -27.7% (active) with RXF 393 renal; 28.5% with SF-268 CNS; 10.5% in the assay on SF-295 CNS; -40.5% (active) in the assay with SF-539 CNS. Besides, the growth in the assay with UACC-257 melanoma is 44.7%; with M14 melanoma, 22.4%.
Turning to `COc1ccc(/C=C/C(=O)Nc2ncnc3nc[nH]c23)cc1`, the growth is 97.7% with NCI-H23 lung; 104% in the assay with NCI-H226 lung; 101% in the assay on NCI-H322M lung; 109% in the assay on HOP-62 NSCLC; 99.2% in the assay on NCI-H460 lung; 106% in the assay on HOP-92 NSCLC. The growth with NCI-H522 lung is 81.1%; in the assay on A549/ATCC NSCLC, 92.9%; in the assay on 786-0 renal, 95.6%; with COLO 205 colon, 115%; in the assay with DU-145 prostate it was 92.1%; in the assay with K-562 leukemia it was 81.2%. In addition, the growth in the assay with MALME-3M melanoma is 96.4%; in the assay with MDA-MB-231 breast it was 109%; in the assay with RXF 393 renal, 95.4%; in the assay with SF-268 CNS, 93.5%; in the assay with SF-295 CNS, 107%; with SF-539 CNS it was 100%. Also, the growth with UACC-257 melanoma was 100%; in the assay on M14 melanoma it was 87.8%.
Turning to `O=C1C(Cl)=C(Nc2ccc3c(c2NC2=C(Cl)C(=O)c4ccccc4C2=O)C(=O)c2ccccc2C3=O)C(=O)c2ccccc21`, the growth was -3.56% (active) in the assay on NCI-H23 lung; 36.9% with NCI-H226 lung; 46.9% with NCI-H322M lung; 39.5% in the assay with HOP-62 NSCLC; 10.4% in the assay on NCI-H460 lung; 61.4% with HOP-92 NSCLC. In addition, the growth in the assay with NCI-H522 lung is 12.4%; with A549/ATCC NSCLC it was -31.8% (active); in the assay with 786-0 renal, 48.5%; in the assay with COLO 205 colon, 21.1%; in the assay on DU-145 prostate, -83.9% (active); with K-562 leukemia, 16.6%. In addition, the growth with MALME-3M melanoma is -85.1% (active); in the assay with MDA-MB-231 breast, 14.6%; in the assay on RXF 393 renal, 48.5%; with SF-268 CNS, 39.5%; in the assay on SF-295 CNS, 23.8%; with SF-539 CNS it was 15%. Besides, the growth in the assay with UACC-257 melanoma is -20.4% (active); with M14 melanoma, -64.8% (active).
As for `COc1cc(C2=N/C(=C\c3cc4ccccc4nc3Oc3ccccc3)C(=O)N2C(=N)N)cc(OC)c1OC`, the growth was 71% in the assay with NCI-H23 lung; 18.7% with NCI-H226 lung; 55.4% with NCI-H322M lung; -0.576% (active) in the assay on HOP-62 NSCLC; 52.1% with NCI-H460 lung; 27.9% with HOP-92 NSCLC. Moreover, the growth in the assay with NCI-H522 lung is 60.3%; in the assay on A549/ATCC NSCLC it was 77.1%; in the assay with 786-0 renal, 28.6%; with COLO 205 colon it was 90.4%; with DU-145 prostate, 80.4%; with K-562 leukemia it was 82.3%. For the same compound, the growth was 57.8% with MALME-3M melanoma; 42.4% with MDA-MB-231 breast; 42% in the assay on RXF 393 renal; 30.7% with SF-268 CNS; 55.1% with SF-295 CNS; 33.4% in the assay with SF-539 CNS. Also, the growth was 76.4% with UACC-257 melanoma and 74.2% with M14 melanoma.
